Experiment [1] deals with 5'-AMP-activated protein kinase catalytic subunit alpha-2 (Homo sapiens) (UniProt P54646). The note with it: at 1 µM.
Experiment [2] concerns the target T1, NUAK family SNF1-like kinase 1 (Homo sapiens) (UniProt O60285).
T1 sequence (whole entry): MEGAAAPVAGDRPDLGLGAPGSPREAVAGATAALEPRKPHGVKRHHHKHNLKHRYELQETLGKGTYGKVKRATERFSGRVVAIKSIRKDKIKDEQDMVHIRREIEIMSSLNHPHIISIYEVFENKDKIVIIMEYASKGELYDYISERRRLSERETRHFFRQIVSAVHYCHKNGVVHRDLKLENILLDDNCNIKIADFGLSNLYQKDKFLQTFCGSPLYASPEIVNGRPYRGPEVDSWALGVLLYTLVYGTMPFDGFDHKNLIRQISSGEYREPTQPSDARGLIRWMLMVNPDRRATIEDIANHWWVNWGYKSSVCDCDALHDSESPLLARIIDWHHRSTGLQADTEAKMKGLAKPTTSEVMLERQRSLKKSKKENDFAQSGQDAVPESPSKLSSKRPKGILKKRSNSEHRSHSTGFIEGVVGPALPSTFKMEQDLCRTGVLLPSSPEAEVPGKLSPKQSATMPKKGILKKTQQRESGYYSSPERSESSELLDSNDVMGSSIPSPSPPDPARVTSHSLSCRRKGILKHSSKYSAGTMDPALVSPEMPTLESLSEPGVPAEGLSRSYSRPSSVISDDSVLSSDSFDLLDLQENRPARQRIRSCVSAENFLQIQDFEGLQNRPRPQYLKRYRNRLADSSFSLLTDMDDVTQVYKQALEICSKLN
The note with it: at 0.1 µM.

Experiment [3] has as its target T1, NUAK family SNF1-like kinase 1 (Homo sapiens). The note with it: at 1 µM.
Experiment [4] addresses T2, Serine/threonine-protein kinase BRSK1 (Homo sapiens) (UniProt Q8TDC3).
T2 sequence (whole entry): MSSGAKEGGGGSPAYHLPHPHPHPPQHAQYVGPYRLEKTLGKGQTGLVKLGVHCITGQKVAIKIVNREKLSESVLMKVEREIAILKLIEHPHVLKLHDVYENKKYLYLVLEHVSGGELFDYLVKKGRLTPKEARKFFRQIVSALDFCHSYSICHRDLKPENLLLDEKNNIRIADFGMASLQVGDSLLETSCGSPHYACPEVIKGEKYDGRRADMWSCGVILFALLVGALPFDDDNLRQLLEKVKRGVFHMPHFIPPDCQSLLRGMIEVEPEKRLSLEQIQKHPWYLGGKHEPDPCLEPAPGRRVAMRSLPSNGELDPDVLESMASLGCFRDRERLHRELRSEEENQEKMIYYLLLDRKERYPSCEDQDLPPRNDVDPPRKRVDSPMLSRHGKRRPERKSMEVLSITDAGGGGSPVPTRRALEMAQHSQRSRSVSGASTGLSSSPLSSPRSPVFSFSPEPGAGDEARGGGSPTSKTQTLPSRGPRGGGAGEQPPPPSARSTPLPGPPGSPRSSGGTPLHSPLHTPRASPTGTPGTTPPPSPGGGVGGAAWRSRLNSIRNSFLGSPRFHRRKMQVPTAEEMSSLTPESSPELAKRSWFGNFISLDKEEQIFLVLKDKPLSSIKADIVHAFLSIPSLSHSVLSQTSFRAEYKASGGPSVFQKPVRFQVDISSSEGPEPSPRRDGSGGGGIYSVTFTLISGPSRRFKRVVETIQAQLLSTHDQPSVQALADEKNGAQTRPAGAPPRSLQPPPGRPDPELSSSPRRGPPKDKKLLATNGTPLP
The note with it: at 0.1 µM.

The target in experiment [5] is T2, Serine/threonine-protein kinase BRSK1 (Homo sapiens). The note with it: at 1 µM.
The target of experiment [6] is T3, Serine/threonine-protein kinase BRSK2 (Homo sapiens) (UniProt Q8IWQ3).
T3 sequence (whole entry): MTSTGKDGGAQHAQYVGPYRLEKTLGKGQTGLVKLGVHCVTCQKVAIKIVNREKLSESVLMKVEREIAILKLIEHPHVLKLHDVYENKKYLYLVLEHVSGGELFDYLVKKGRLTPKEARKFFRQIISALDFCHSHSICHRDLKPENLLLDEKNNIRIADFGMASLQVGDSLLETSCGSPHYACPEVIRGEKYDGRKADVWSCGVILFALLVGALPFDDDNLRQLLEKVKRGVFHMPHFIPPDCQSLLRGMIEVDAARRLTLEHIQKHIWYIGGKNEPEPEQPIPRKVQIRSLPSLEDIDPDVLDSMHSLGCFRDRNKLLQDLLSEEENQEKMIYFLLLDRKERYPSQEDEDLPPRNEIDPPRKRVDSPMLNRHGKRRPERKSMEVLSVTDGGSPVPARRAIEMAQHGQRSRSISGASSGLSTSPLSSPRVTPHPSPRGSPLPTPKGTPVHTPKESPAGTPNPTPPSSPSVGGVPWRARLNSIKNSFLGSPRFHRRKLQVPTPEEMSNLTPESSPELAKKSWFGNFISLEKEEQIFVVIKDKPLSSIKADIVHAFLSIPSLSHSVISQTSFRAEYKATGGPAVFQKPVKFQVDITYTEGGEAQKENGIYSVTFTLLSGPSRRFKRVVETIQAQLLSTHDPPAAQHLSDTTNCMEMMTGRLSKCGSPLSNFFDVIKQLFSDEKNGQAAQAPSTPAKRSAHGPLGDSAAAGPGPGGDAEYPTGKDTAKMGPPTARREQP
The note with it: at 0.1 µM.

Experiment [7] deals with T3, Serine/threonine-protein kinase BRSK2 (Homo sapiens). The note with it: at 1 µM.
For experiment [8], the target named is Calcium/calmodulin-dependent protein kinase type 1D (Homo sapiens) (UniProt Q8IU85). The note with it: at 0.1 µM.
Calcium/calmodulin-dependent protein kinase type 1D (Homo sapiens), sequence (Q8IU85 whole entry, looked up): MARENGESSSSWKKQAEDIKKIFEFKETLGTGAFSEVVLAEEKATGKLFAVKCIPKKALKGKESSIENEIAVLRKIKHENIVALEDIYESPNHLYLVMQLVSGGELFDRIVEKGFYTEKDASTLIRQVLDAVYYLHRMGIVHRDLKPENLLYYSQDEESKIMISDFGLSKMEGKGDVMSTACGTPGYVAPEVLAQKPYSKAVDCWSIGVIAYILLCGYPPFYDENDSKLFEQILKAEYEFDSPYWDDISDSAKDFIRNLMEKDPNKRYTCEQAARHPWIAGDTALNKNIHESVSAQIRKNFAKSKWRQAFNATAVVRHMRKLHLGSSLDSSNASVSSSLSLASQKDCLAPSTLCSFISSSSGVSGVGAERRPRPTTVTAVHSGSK
Experiment [9] has the same target. The note with it: at 1 µM.
Experiment [10] addresses Calcium/calmodulin-dependent protein kinase type II subunit alpha (Homo sapiens) (UniProt Q9UQM7). The note with it: at 0.1 µM.
Experiment [11] has the same target. The note with it: at 1 µM.
Experiment [12] addresses Calcium/calmodulin-dependent protein kinase type II subunit delta (Homo sapiens) (UniProt Q13557). The note with it: at 0.1 µM.
For experiment [13] the target is unchanged. The note with it: at 1 µM.
Experiment [14] deals with T4, Calcium/calmodulin-dependent protein kinase type IV (Homo sapiens) (UniProt Q16566).
T4 sequence (whole entry): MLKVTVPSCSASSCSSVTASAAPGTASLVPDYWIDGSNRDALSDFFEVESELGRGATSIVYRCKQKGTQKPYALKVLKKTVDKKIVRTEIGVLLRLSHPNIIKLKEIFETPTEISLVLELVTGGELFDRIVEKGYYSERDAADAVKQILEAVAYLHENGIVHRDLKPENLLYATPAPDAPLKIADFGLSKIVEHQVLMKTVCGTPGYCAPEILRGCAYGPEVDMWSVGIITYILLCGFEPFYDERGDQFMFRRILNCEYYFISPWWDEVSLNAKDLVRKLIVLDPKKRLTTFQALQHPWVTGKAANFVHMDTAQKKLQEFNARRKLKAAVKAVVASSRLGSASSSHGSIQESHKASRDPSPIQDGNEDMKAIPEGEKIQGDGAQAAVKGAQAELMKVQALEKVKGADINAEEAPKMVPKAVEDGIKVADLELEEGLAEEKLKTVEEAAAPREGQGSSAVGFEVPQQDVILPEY
The note with it: at 0.1 µM.

Experiment [15] has as its target T4, Calcium/calmodulin-dependent protein kinase type IV (Homo sapiens). The note with it: at 1 µM.
The target of experiment [16] is T5, Serine/threonine-protein kinase Chk1 (Homo sapiens) (UniProt O14757).
T5 sequence (whole entry): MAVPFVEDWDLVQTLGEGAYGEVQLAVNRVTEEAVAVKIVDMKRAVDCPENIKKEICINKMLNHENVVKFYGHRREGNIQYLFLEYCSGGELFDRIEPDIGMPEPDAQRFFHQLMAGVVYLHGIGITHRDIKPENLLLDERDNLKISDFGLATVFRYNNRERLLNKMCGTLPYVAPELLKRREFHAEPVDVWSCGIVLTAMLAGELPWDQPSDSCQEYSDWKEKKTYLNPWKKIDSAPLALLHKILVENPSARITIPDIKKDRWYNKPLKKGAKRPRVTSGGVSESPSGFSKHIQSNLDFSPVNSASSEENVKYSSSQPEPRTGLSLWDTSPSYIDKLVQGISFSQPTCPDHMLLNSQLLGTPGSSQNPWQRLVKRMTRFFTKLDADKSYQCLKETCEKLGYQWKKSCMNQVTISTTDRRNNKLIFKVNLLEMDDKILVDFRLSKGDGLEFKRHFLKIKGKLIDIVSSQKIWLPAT
The note with it: at 0.1 µM.

In experiment [17] the target is T5, Serine/threonine-protein kinase Chk1 (Homo sapiens). The note with it: at 1 µM.
The target of experiment [18] is Serine/threonine-protein kinase Chk2 (Homo sapiens) (UniProt O96017). The note with it: at 0.1 µM.
Serine/threonine-protein kinase Chk2 (Homo sapiens), sequence (O96017 whole entry): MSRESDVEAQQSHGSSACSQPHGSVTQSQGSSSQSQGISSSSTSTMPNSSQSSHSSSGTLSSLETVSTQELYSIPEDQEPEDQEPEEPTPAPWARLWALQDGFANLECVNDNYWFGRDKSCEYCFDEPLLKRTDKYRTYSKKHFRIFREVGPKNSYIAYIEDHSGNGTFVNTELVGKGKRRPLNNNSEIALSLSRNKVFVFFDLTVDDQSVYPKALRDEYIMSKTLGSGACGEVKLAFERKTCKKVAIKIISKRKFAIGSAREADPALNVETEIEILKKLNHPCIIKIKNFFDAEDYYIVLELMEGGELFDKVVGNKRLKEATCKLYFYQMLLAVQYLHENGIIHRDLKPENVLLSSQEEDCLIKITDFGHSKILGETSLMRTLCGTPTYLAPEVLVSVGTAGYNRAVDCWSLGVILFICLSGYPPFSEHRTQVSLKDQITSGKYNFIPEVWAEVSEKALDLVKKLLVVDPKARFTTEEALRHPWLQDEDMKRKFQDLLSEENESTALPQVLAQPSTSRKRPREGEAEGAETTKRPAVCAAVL
For experiment [19] the target is unchanged. The note with it: at 1 µM.
For experiment [20], the target named is Death-associated protein kinase 1 (Homo sapiens) (UniProt P53355). The note with it: at 0.1 µM.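 Also: reported figure is the mean inhibition of DAPK1.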
Death-associated protein kinase 1 (Homo sapiens), sequence (P53355 whole entry, looked up): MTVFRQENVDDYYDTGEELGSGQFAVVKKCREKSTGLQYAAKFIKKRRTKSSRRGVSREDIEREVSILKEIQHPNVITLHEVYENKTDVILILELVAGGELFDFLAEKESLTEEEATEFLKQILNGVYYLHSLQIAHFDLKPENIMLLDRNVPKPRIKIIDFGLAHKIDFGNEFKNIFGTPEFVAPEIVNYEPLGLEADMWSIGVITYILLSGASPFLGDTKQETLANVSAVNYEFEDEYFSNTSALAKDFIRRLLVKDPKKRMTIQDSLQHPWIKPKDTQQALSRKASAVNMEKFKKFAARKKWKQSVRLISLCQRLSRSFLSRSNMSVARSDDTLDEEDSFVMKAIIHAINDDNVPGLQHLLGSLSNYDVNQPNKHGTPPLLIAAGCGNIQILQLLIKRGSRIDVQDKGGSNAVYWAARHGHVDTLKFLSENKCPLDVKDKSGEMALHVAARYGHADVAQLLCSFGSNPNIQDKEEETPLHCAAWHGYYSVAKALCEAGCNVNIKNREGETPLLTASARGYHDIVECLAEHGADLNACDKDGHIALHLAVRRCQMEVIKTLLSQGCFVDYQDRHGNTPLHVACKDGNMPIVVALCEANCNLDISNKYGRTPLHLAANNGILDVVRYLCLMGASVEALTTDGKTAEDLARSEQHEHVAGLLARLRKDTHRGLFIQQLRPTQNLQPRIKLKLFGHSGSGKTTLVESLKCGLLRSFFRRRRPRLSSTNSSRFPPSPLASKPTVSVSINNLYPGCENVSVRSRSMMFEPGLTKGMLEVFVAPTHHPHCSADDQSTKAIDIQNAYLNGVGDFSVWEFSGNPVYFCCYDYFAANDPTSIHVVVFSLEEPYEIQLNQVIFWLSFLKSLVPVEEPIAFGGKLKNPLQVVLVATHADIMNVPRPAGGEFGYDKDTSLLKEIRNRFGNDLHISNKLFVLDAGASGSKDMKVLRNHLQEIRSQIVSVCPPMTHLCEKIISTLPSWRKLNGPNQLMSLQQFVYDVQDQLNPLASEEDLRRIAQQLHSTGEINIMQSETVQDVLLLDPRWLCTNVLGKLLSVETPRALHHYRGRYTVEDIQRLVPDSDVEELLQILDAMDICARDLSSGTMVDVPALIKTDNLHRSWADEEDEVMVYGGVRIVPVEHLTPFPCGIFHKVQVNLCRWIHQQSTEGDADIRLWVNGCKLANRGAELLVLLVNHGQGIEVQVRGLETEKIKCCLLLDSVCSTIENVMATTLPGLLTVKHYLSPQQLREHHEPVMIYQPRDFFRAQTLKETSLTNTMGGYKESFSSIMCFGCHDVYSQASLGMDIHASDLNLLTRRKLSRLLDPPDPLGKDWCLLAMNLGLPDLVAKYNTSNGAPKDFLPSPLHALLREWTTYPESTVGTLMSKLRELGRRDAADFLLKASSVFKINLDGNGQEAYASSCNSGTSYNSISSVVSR

Each structure is given as a SMILES string.

Calcium/calmodulin-dependent protein kinase type II subunit alpha (Homo sapiens), sequence (Q9UQM7 whole entry): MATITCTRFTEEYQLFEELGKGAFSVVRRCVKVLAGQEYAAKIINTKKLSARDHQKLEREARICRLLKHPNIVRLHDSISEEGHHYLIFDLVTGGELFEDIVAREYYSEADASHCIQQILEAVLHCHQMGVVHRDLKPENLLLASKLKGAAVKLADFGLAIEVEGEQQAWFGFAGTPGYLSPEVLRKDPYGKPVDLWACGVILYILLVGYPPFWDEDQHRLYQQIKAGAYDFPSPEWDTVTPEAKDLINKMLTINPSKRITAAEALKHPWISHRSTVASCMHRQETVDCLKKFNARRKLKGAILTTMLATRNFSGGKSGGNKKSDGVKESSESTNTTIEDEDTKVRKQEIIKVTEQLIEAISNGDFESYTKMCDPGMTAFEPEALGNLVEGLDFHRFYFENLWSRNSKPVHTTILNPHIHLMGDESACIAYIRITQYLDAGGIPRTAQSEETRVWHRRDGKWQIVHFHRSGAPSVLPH
Calcium/calmodulin-dependent protein kinase type II subunit delta (Homo sapiens), sequence (Q13557 whole entry): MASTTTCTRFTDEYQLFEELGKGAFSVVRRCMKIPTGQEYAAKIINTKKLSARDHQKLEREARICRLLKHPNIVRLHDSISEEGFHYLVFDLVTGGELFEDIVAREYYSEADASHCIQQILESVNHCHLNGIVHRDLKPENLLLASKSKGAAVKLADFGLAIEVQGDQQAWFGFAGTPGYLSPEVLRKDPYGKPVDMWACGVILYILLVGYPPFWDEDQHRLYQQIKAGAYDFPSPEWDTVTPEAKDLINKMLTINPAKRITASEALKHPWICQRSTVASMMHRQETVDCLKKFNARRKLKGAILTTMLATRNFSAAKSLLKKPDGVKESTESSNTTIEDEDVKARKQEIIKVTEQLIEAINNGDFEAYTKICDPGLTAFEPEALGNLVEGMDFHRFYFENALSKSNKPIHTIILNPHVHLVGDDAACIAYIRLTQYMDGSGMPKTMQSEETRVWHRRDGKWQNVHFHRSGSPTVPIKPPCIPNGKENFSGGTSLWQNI
5'-AMP-activated protein kinase catalytic subunit alpha-2 (Homo sapiens), sequence (P54646 whole entry, looked up): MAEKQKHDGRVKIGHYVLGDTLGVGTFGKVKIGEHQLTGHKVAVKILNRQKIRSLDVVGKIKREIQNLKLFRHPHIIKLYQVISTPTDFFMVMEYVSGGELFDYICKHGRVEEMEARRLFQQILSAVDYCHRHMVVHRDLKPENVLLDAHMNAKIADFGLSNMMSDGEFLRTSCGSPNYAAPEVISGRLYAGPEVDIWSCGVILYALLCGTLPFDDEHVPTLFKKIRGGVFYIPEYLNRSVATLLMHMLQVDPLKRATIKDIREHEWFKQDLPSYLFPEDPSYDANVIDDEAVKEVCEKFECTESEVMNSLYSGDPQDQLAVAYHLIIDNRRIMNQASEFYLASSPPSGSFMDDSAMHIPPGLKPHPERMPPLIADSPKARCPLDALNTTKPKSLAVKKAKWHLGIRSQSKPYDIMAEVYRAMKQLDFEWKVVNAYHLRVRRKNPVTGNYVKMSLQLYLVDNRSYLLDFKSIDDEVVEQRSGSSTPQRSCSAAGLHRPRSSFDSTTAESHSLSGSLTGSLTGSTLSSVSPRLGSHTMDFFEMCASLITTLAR

Regarding `CCn1c(-c2nonc2N)nc2cnc(Oc3cccc(NC(=O)c4ccc(N(C)C)cc4)c3)cc21`, the inhibition came out at 10.1% in experiment [1]; 3.21% in experiment [2]; 18.7% in experiment [3]; 1.7% in experiment [4]; 3.54% in experiment [5]; 2.26% in experiment [6]. Further, the inhibition was 2.76% in experiment [7]; 0.25% in experiment [8]; 2.17% in experiment [9]; 0.79% in experiment [10]; 5.87% in experiment [11]; 1.23% in [12]. Moreover, the inhibition in experiment [13] was 17.3%; in experiment [14], 0.01%; in experiment [15] it was 1.14%; in experiment [16] it was 0.31%; in [17], 5.78%; in experiment [18], 1.31%. In addition, the inhibition in experiment [19] was found to be 8.31%; in experiment [20], 1.42%.

As for `Fc1ccc(-c2nn3ncccc3c2-c2ccnc(Nc3ccc4c(c3)OCCO4)n2)cc1`, the inhibition in experiment [1] was 4.39%; in experiment [2] it was -3.69%; in experiment [3] it was -0.79%; in experiment [4], 0.48%; in experiment [5], -0.53%; in experiment [6] it was 0.21%. Also, the inhibition in experiment [7] was -0.44%; in experiment [8], -0.07%; in [9], 8.91%; in experiment [10], 3.81%; in experiment [11] it was 4.05%; in [12], 3.8%. In addition, the inhibition in experiment [13] was 5.51%; in experiment [14] it was 0.98%; in experiment [15], 1.52%; in [16], 1.26%; in experiment [17], -1.02%; in experiment [18], 3.9%. The inhibition stood at 5.77% in experiment [19] and 0.23% in experiment [20].

As to `CS(=O)(=O)CCNCc1coc(-c2ccc3ncnc(Nc4ccc(OCc5ccccc5)cc4)c3c2)c1`, the inhibition in [1] is 4.29%; in [2], 2.46%; in [3] it was 3.61%; in experiment [4] it was 1.86%; in experiment [5], -1.55%; in experiment [6], 1.32%. The inhibition in [7] turned out to be 3.39%; in experiment [8], 0.92%; in experiment [9] it was 2.2%; in experiment [10], 2.93%; in experiment [11], 6.16%; in experiment [12], 2.95%. In addition, the inhibition in experiment [13] was found to be 3.61%; in [14], 2.14%; in experiment [15] it was 3.11%; in experiment [16], 1.85%; in [17], 3.43%; in experiment [18] it was 5.28%. Also, the inhibition worked out at 28.8% in [19] and 2.7% in experiment [20].

As for `CCCN(CCS(C)(=O)=O)Cc1ccc(-c2ccc3ncnc(Nc4ccc(OCc5cccc(F)c5)c(Cl)c4)c3c2)o1`, the inhibition in [1] was 2.91%; in [2], -7.52%; in experiment [3], 4.57%; in experiment [4], 1.22%; in experiment [5], 3.8%; in experiment [6], 1.68%. In addition, the inhibition in experiment [7] came out at 7.08%; in [8], 0.15%; in experiment [9], 1.73%; in experiment [10], 0.86%; in experiment [11], 0.76%; in experiment [12], 1.58%. Further, the inhibition is 1.84% in experiment [13]; 1.01% in experiment [14]; 2.17% in [15]; 7.57% in experiment [16]; 6.58% in experiment [17]; 5.44% in [18]. Further, the inhibition in experiment [19] worked out at 6.1%; in experiment [20] it was 8.24%.

These data come from ChEMBL document CHEMBL1961873, “Compounds: GSK PKIS; Assays: Nanosyn kinase panel” (2012).
